Values without a mark were called inactive. Results filed as inconclusive are left out. A call without a number means that no potency is given here. Activity calls are given as the source filed them. The call rests on the fitted dose curve; in most records, active means well fitted curve in the direction sought with a large enough effect; inconclusive means small, poorly fitted or top-dose-only effect, or another doubt; inactive means no such curve, though single readings can be large; an effect the other way counts as inactive or inconclusive. Square brackets hold non-standard residues; d marks the D form. Peptide text beside a SMILES is read from it. * marks the point of attachment. ξ: configuration not given here. Hexanoyl = CCCCCC(=O)*; ξL = CC(C)CC(N)C(=O)O
Key:
[1] = OV-SAHO Cancer Cell Toxicity qHTS against the NCATS CANVASS Library (AID 1347348); further: nearly all actives have a fitted effect of over 55% in size; further: potency means the concentration at half of the fitted maximal effect
In short: (§1)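 ATP content after 72 h treatment, detected by CellTiter-Glo luminescence (15min room-temperature development), reflects cell viability. Wells contained 1000 cells and received compounds at 11 concentrations.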

[2] = Panc-1005 Cancer Cell Toxicity qHTS against the NCATS CANVASS Library (AID 1347349); further: series mostly up to about 38 µM; nearly all actives have a fitted effect of over 60% in size
In short: as §1

[3] = COV-362 Cancer Cell Toxicity qHTS against the NCATS CANVASS Library (AID 1347352); further: series mostly up to about 38 µM
In short: (§2)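 qHTS cytotoxicity: compounds tested in 11 concentrations on 1000 seeded cells per well over 72 h; bortezomib served as control; signal from CellTiter-Glo luminescence.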

[4] = UWB1.289-WTBRCA1 Cancer Cell Toxicity qHTS against the NCATS CANVASS Library (AID 1347354)
In short: as §2

[5] = HPAF-II 24hr Apoptosis Induction qHTS against the NCATS CANVASS Library (AID 1347356)
In short: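 Apoptosis induction in HPAF-II pancreatic cancer cells is measured as caspase-3/7 luminescence after a 24-hour exposure to compounds.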

[6] = qHTS for ATAD5 Agonist screened against the NCATS CANVASS Library (AID 1347367)
In short: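 Luminescence read-out: ATAD5-driven luciferase in stably transfected HEK 293T cells, which rises post-transcriptionally with DNA damage. Cells were exposed 16hr at 37C to test compound; a CellTiter-Fluor fluorescence read (1hr) measured viability first.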

[7] = qHTS for Hypoxia signaling pathway (HIF-1) antagonists against the NCATS CANVASS Library (AID 1347374); further: nearly all actives have a fitted effect of over 60% in size; further: potency means the concentration at half of the fitted maximal effect
In short: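 HRE-bla ME-180 cells (2,000/well, 0.5% dialyzed FBS) were pre-incubated 5 h, then given an 11-point compound series plus CoCl2 (60 uM solution as added) for 17 h at 37C. CCF4 β-lactamase read (ex 405, em 460/530 nm) after 2 h at RT.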

[8] = qHTS for Hypoxia signaling pathway (HIF-1) agonists against the NCATS CANVASS Library (AID 1347375)
In short: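 Inducers of HIF-1 signaling were detected in ME-180 cells bearing an HRE-driven beta-lactamase reporter after 17 h compound exposure. Activity came from CCF4-AM FRET emission ratio (460/530 nm) in qHTS format.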

[9] = Cytotoxicity qHTS for assessment of Hepg2 cells membrane integrity screened against the NCATS CANVASS Library (AID 1347387)
In short: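 Fluorescence proportional to lysed-cell number, from LDH leaking out of HepG2 cells exposed 5 hr at 37C to 0.59 nM - 46 uM compound (11-point qHTS), is measured after 10 min with CytoTox-ONE.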

[10] = qHTS for activators of Nrf2/ARE signaling pathway screened against the NCATS CANVASS Library (AID 1347391); further: nearly all actives have a fitted effect of over 60% in size; further: potency means the concentration at half of the fitted maximal effect
In short: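 Cells carrying an ARE-driven beta-lactamase reporter (HepG2 background) are dosed for 16 h, then stained with CCF4. Cell viability in the same wells is measured by CellTiter-Glo luminescence.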

[11] = qHTS for activators of dead-cell proteases activity screened against the NCATS CANVASS Library (AID 1347392);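 further: luminescence from protease leaking out of membrane-damaged cells cleaving impermeant substrate; rising signal means more cytotoxicity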
In short: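 Compounds are pin-transferred onto attached HepG2 cells, giving 11 final concentrations. After 5 h at 37C, AAF-aminoluciferin reagent is added and luminescence is recorded at room temperature.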

[12] = Viability qHTS for inhibitors of the SERCaMP assay screened against the NCATS CANVASS Library (AID 1347400); further: nearly all actives have a fitted effect of over 70% in size; further: potency means the concentration at half of the fitted maximal effect
In short: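 Cytotoxicity counter-screen: ATP content (CellTiter-Glo luminescence) of SH-SY5Y-GLuc SERCaMP MJH297 cells after 48 h at 37C with compounds in an 11-point qHTS series.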

[13] = HPAF-II Cancer Cell Toxicity qHTS against the NCATS CANVASS Library (AID 1347346); further: series mostly up to about 38 µM; nearly all actives have a fitted effect of over 55% in size
In short: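 Cytotoxicity in HPAF-II pancreatic cancer cells: 72 h treatment across 11 concentrations, ATP-based CellTiter-Glo luminescence endpoint.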

[14] = A2780 Cisplatin Sensitive Ovarian Cancer Cell Toxicity qHTS against the NCATS CANVASS Library (AID 1347353); further: nearly all actives have a fitted effect of over 60% in size; further: potency means the concentration at half of the fitted maximal effect
In short: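 Seventy-two-hour exposure of cisplatin-sensitive A2780 ovarian cells to an 11-concentration qHTS series; cytotoxicity is inferred from loss of ATPLite luminescence. Bortezomib titration served as positive control.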

[15] = HEK-293 Cancer Cell Toxicity qHTS against the NCATS CANVASS Library (AID 1347355); further: nearly all actives have a fitted effect of over 65% in size; further: potency means the concentration at half of the fitted maximal effect; on outcome: series mostly up to about 46 µM
In short: as §2

[16] = SDT Cancer Cell Toxicity qHTS against the NCATS CANVASS Library (AID 1347365); further: nearly all actives have a fitted effect of over 60% in size; further: potency means the concentration at half of the fitted maximal effect
In short: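 Dispense 500 SDT cells per well; pin-transfer compounds; incubate 72 hr at 37C, 5% CO2, 95% RH; add CellTiterGlo and read luminescence.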

[17] = qHTS for inhibitors of ER calcium dysfunction: SERCaMP assay screened against the NCATS CANVASS Library (AID 1347393); further: nearly all actives have a fitted effect of over 40% in size; further: potency means the concentration at half of the fitted maximal effect
In short: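 Thapsigargin-induced ER calcium depletion drives GLuc-SERCaMP secretion from SH-SY5Y cells; compounds given 16 h beforehand were scored by lowered coelenterazine luminescence after 4 h challenge.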

[18] = Vero-766 cells viability qHTS against the NCATS CANVASS Library: Counterscreen for Zika virus inhibition assay (AID 1347394); further: nearly all actives have a fitted effect of over 60% in size; further: potency means the concentration at half of the fitted maximal effect
In short: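 CellTiter-Glo luminescence, lower signal indicating cytotoxicity. Vero 766 cells without Zika virus, 1000 cells/well, plated overnight, then treated 72 h at 37C across an 11-point series.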

[19] = Redox Reaction Profiling qHTS: Assay Interference Panel against the NCATS CANVASS Library (AID 1347401)
In short: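 Cell-free redox surrogate: 5 uM resazurin + 200 uM DTT, 50 mM HEPES pH 7.3/50 mM NaCl; cpds pinned, 11-pt qHTS; Ex525/Em598 read t0 and t=15 min, dark.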

[20] = KB-8-5-11 Cancer Cell Toxicity qHTS against the NCATS CANVASS Library (AID 1347364); further: nearly all actives have a fitted effect of over 75% in size; further: potency means the concentration at half of the fitted maximal effect
In short: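 Natural products were titrated in 11 points onto KB-8-5-11 cells, 500 per well, and cytotoxicity was scored from CellTiter-Glo luminescence after 72 hr culture.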

| SMILES | Potency [1] | Potency [2] | Potency [3] | Potency [4] | outcome [5] | Potency [6] | Potency [7] | outcome [8] | outcome [9] | Potency [10] | Potency [11] | Potency [12] | Potency [13] | Potency [14] | Potency [15] | Potency [16] | Potency [17] | Potency [18] | Potency [19] | Potency [20] |
| --- | --- | --- | --- | --- | --- | --- | --- | --- | --- | --- | --- | --- | --- | --- | --- | --- | --- | --- | --- | --- |
| COc1cc2oc3ccccc3c(=O)c2cc1OC | inactive | inactive | inactive | inactive | inactive | inactive | inactive | inactive | inactive | 3.41 µM (active) | inactive | inactive |  |  |  |  |  |  |  |  |
| COc1ccc([C@@H]2c3cc4c(cc3C(=O)C(C)C2C)OCO4)cc1OC (stereo partly specified) | inactive | inactive | inactive | inactive |  | inactive | inactive |  |  |  | inactive | inactive | inactive | inactive | inactive | inactive | 7.67 µM (active) | inactive | inactive |  |
| C[C@H](c1cnc(N)[nH]1)c1ccc(O)c2[nH]cc(-c3cnc(-c4c[nH]c5ccccc45)c(=O)[nH]3)c12 | inactive | inactive | inactive | inactive |  | inactive |  |  |  | inactive |  | inactive |  | inactive |  |  |  | inactive |  | inactive |
| COC1C(C)OC(OCC23C[C@@H]4[C@H](C)CC[C@H]4C4(C=O)CC2C=C(C(C)C)C34C(=O)O)[C@@H](O)[C@H]1O (stereo partly specified) | inactive | inactive | inactive | inactive |  | inactive | inactive | inactive | inactive | inactive | inactive | inactive | inactive | inactive | inactive | inactive | inactive | inactive | inactive | inactive |
| C=C1C[C@]23C=CC(=O)[C@@](C)(CCCC(C)C(=O)N[C@@H](CO)C(=O)O)[C@@H]2C[C@@H]1CC3 (stereo partly specified) | inactive | inactive | inactive | inactive | inactive | inactive | inactive | inactive | inactive | inactive |  | inactive | inactive | inactive | inactive | inactive | inactive | inactive | inactive | inactive |
| C[C@H](CCC(O)C(C)(O)CO)[C@@]1(O)CC[C@@]2(C)C3=C(CC[C@@]21C)[C@@]1(C)CCC(OC(=O)CCC(=O)O)C(C)(C)[C@@H]1CC3 (stereo partly specified) | inactive | inactive | inactive | inactive | inactive | inactive | 14.9 µM (active) | inactive | inactive |  | inactive | inactive |  | inactive | inactive | inactive | inactive | 29.5 µM (active) | inactive | inactive |
| O=C1c2c(O)cc(O)cc2OC(c2ccc(O)cc2)C1O (stereo unspecified) | inactive | inactive | inactive | inactive | inactive | inactive |  | inactive | inactive | inactive |  | inactive | inactive | inactive | inactive | inactive |  | inactive | inactive | inactive |
| CC(C)[C@@H]1CC(=O)c2coc3c2[C@H]1C[C@@H](C)C3=O |  |  |  | inactive |  |  |  |  | inactive |  | inactive |  | inactive |  |  |  | inactive |  | inactive |  |
| CC[C@@H](C)[C@H]1NC(=O)C(CC(C)C)NC(=O)[C@@H](CC(C)C)NC(=O)[C@H](Cc2c[nH]c3ccccc23)NC(=O)CNC(=O)[C@@H](CC(N)=O)NC1=O (stereo partly drawn) (cyclo(GW[dL][ξL][dI][dN])) |  | inactive | inactive | inactive | inactive |  |  |  |  | inactive |  |  | inactive | inactive | 11.8 µM (active) | 16.6 µM (active) | inactive | inactive | inactive |  |
| C=C[C@@](C)(O)CC[C@@H]1[C@@]2(C)CCCC(C)(C)[C@@H]2CC[C@@]1(C)O | inactive |  | inactive | inactive | inactive | inactive | inactive |  |  | inactive | inactive | inactive |  | inactive |  |  |  | inactive |  |  |
| C=C1C[C@H]2O[C@@H]3[C@@H]4[C@H](CC[C@@](C)(O)[C@@H]42)[C@H](C)COC3(C)[C@@H](OC(=O)CCCCCCC)CC1=O (stereo partly specified) | 18.8 µM (active) |  |  |  | inactive |  |  |  |  | inactive | inactive |  |  | 13.2 µM (active) | 14.8 µM (active) | 23.5 µM (active) |  |  | inactive |  |
| CC1=C[C@H]2[C@H]3C(=O)C(c4ccc(O)cc4)=C[C@@]3(c3ccc(O)cc3)[C@@H]1C(=O)[C@]2(C)O | inactive |  |  |  | inactive |  | inactive | inactive | inactive |  | inactive | 0.48 µM (active) |  | 0.418 µM (active) | 0.235 µM (active) | 0.209 µM (active) | inactive |  |  | 3.72 µM (active) |
| C/C=C(/CO)C(=O)O[C@@H]1[C@H](O)[C@@H](C(=O)OC)O[C@@H]2C[C@H]3OC(n4cnc5c(N)ncnc54)[C@H](OC)[C@H]3O[C@@]12O (stereo partly specified) | inactive | inactive | inactive | inactive |  | inactive | inactive | inactive | inactive | 18.6 µM (active) | inactive | inactive | inactive | inactive | inactive | inactive | inactive | inactive |  | inactive |
| CCCCCC(=O)N[C@@H](CC(C)C)C(=O)N[C@H](C=O)CCC(=O)O (Hexanoyl-Leu-Glu-aldehyde) | inactive | inactive | inactive | inactive | inactive | inactive | inactive | inactive |  | inactive | inactive | inactive | inactive | inactive | inactive | inactive | inactive | inactive | inactive | inactive |

— PubChem BioAssay (NCATS)
